CtBP-E1A blk: CtBP/E1A binding inhibition. AlphaScreen GST-E1A/His-CtBP binding, 1536-well; stronger effect = lower value. 340,000 tested, 0.49% active. activity change, % (no concentration beside the values). AID 651724; in the data active means activity change below about -65%; inconclusive means mostly about -30% to -63%
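In 5 uL wells, 23 nL compound meets equimolar GST-E1A and His-CtBP (5X stock 125 nM each) for 2 h, 37 °C. Beads (5X, 50 ug/mL) then 1 h, 37 °C, dark.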
TDP1 cell noCPT: qHTS for Inhibitors of human tyrosyl-DNA phosphodiesterase 1 (TDP1): qHTS in cells in absence of CPT | AID 686978, 2013 | Potency, µM (top dose mostly 46.2 µM), inactives show at the top dose activity change, negative = growth inhibition, usual class: inhibitors | 420,000 tested, 15% active | DT40 Tdp1-/- hTDP1 cells, no CPT, ATP luminescence, 48 h; further: potency means the concentration at half of the fitted maximal effect; nearly all actives have a fitted effect of over 55% in size
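Seeded 400 DT40-hTDP1 cells/well (vehicle DMSO, no 20 nM CPT); pinned compounds; ≥48 hr at 37 °C; CellTiter-Glo luminescence as viability measure.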
Six1-Eya2 blk: Six1/Eya2 interaction inhibition; Q15475+O00167; AlphaScreen GST-Six1/His-Eya2 binding, biochemical; stronger effect = lower value; activity change, % (concentration not given with the values); 360,000 tested, 0.56% active; in the data active means activity change below about -65%; inconclusive means mostly about -30% to -63%
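AlphaScreen luminescence read after one hour at 37 °C in darkness. Pin-transferred compounds met GST-Six1 and His-Eya2 protein (5X stock 250 nM/500 nM) plus glutathione donor and Ni-chelate acceptor beads (5X, 50 ug/mL).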
IL-1B inflam inh: blocks inflammasome-driven IL-1 beta release. activity change, % at 57.5 µM. THP-1 LPS/ATP IL-1B secretion, AlphaLISA, 16 h; stronger effect = lower value. 360,000 tested, 4.7% active. AID 743279; in the data active means activity change below about -50%; inconclusive means mostly about -30% to -49%
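THP-1 cells pretreated 1 hr with compounds (up to 57.5 uM final), then stimulated with LPS (250 ng/mL final) plus ATP (1.25 mM final); secreted IL-1B measured by AlphaLISA after 16 hr, decreased signal indicating inhibition.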
DT40 TDP1 CPT: DT40-hTDP1 cell growth loss with CPT. Potency, µM (series often up to 46.2 µM), for inactives: top-dose activity change, negative = growth inhibition, hits mostly inhibitors. chicken DT40 Tdp1-/-;hTDP1 cells + 20 nM CPT, ATP luminescence, 48 h. AID 686979. 420,000 tested, 12% active; further: potency means the concentration at half of the fitted maximal effect; nearly all actives have a fitted effect of over 55% in size
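Cell growth measured by CellTiter-Glo luminescence after a minimum 48 h, 37 C compound exposure with 20 nM CPT in Tdp1-knockout DT40 cells stably expressing hTDP1, seeded 400/well; qHTS titration format.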
TDP1 block: inhibitors of human tyrosyl-DNA phosphodiesterase TDP1; recombinant TDP1, AlphaScreen DNA substrate cleavage; 350,000 tested, 0.28% active; AID 485290; Potency, µM (highest dose often 130 µM), for the others: top-dose activity change, negative = inhibition, most hits filed as inhibitors; Q9NUW8; further: potency means the concentration at half of the fitted maximal effect; nearly all actives have a fitted effect of over 40% in size
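Here, a 5' biotin and 3' phosphotyrosine-FITC DNA oligonucleotide reports Tdp1 activity: intact substrate bridges AlphaScreen beads, while cleavage leaves a 3' phosphate and drops signal. All incubations at room temperature.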
The depositor's hits bear a star; ? = inconclusive; · = no result shown; [ ] = another dose, or the depositor's remark. Only some compounds are listed: those with a hit (about 18% of all), similar ones and a draw of the others. Unless noted, the call rests on the fitted dose curve; in most records, active means well fitted curve in the direction sought with a large enough effect; inconclusive means small, poorly fitted or top-dose-only effect, or another doubt; inactive means no such curve, though single readings can be large; an effect the other way counts as inactive or inconclusive. On the % scale 0 is the no-effect control and ±100 the full control effect.

SMILES	CtBP-E1A blk	TDP1 cell noCPT	Six1-Eya2 blk	IL-1B inflam inh	DT40 TDP1 CPT	TDP1 block
CC(=O)c1cccc(NC(=O)CSc2nc(C3CC3)nc3ccccc23)c1	-7	16µM*	-2	-96*	?	-5%
O=S(=O)(O)C1CCNCC1	·	·	·	·	·	-5%
CC(C)Oc1cccc(C(=O)C2CCCN(C(=O)c3ccnn3C)C2)c1 (stereo not drawn)	·	21µM*	1	7	?	-3%
CC(=O)c1cccc(-c2cnc3c(NC=O)cc(-c4ccccc4F)cn23)c1	-3	?	-13	157	?	·
CCn1c(SCc2ccc(C(=O)Nc3cc(C)cc(C)c3)cc2)nnc1-c1ccncc1	-3	?	0	-65*	?	0%
CC(C)N(Cc1ccccc1)C(=O)c1ccc2nsnc2c1	10	21µM*	-2	0	?	1%
CC(/C=N/NC(=O)c1ccc(Cn2cc([N+](=O)[O-])cn2)o1)=C\c1ccccc1	-3	-10%	-3	-52*	-17%	3%
COc1cc(/C=C2\CCC/C(=C\c3ccc(O)c(OC)c3)C2=O)ccc1O	0	8.2µM*	1	-95*	7.1µM*	10%
O=C(NCc1ccc(Cl)cc1)c1cccnc1	-7	?	7	5	?	-2%
COc1ccccc1/C=C1\SC(=S)N(CCC(=O)NCCCN2CCOCC2)C1=O	24	?	23	-20	-4%	-1%
COc1cc(C=O)ccc1OCC(=O)Nc1ccccc1N1CCOCC1	3	?	-1	-13	?	3%
N#C/C(=C\c1ccc(O)c(O)c1)C(=O)NCCc1ccccc1	-21	?	-17	34	?	16%[56.1 µM]
Cc1cccc(C)c1NC(=O)c1nc(SC(C)C)ncc1Cl	·	?	·	·	18µM*	5%
CC(=O)c1ccc(Nc2nc(C(N)Cc3ccc(Cl)cc3)cs2)cc1 (stereo not drawn)	?	?	-12	-54*	18µM*	·
CO[C@H]1/C=C\O[C@@]2(C)Oc3c(C)c(O)c4c(O)c(c(C=NN5CCN(C6CCCC6)CC5)c(O)c4c3C2=O)NC(=O)C(C)=CC=C[C@H](C)[C@H](O)[C@@H](C)[C@@H](O)[C@@H](C)[C@H](OC(C)=O)[C@H]1C	·	3.2µM*	·	·	5.6µM*	·
CC(C)NC(=O)N(C)C[C@H]1Oc2cc(Br)ccc2S(=O)(=O)N([C@H](C)CO)C[C@H]1C	6	-7%	8	21	-26%	·
CCCn1c(N)c(C(=O)CSc2nnc(N)s2)c(=O)[nH]c1=O	·	-15%	-3	9	-4%	1%
COc1ccc(-c2csc(NC(=S)NC(=O)c3ccc(S(=O)(=O)N(C)C)cc3)n2)cc1OC	-6	?	-2	29	?	2%
CCc1nc2c(OCc3c(C)noc3C)cccn2c1N(C=O)Cc1ccccc1	9	21µM*	-4	0	?	·
O=C(Nc1ccncc1)c1ccc(S(=O)(=O)Nc2ccccc2)cc1	0	12µM*	2	15	15µM*	-1%
COc1cccc(NC(=S)N2CCC(c3ccc(C)cc3)C2)c1 (stereo not drawn)	-22	7.3µM*	0	-78*	12µM*	·
COc1ccccc1CNC(=O)CCN1C(=O)c2ccccc2C1=O	5	0%	4	-9	6%	·
COc1ccc(C(C)(O)c2nc(-c3ccc(OC)nc3)cs2)cc1 (stereo not drawn)	-14	?	8	94	?	·
O=C(NCC1CC1)Nc1ccccc1F	7	16%	-2	11	-11%	·
